Results reported in PubChem BioAssay (NCATS).
“And” between values parts separate entries of the source, which are not always exact repeats. Equal values may be shown once. A number with no mark means an inactive call. Inconclusive results are not listed. The source made the active and inactive calls. Calls come from the whole dose curve; as a rule, active = well fitted curve in the direction sought with a large enough effect; inconclusive = small, poorly fitted or top-dose-only effect, or another doubt; inactive = no such curve, though single readings can be large; an effect the other way counts as inactive or inconclusive.

Legend:
[1] = target: Cytochrome P450 3A4 (Homo sapiens) (UniProt P08684); assay: qHTS Assay for Inhibitors and Substrates of Cytochrome P450 3A4 (AID 884); conditions: recombinant CYP3A4, Luciferin-PPXE luminescence; series mostly up to 57.1 µM; note: potency is the fitted concentration of half-maximal effect; nearly all actives have a fitted effect of over 50% in size
Cytochrome P450 3A4 (Homo sapiens), sequence (P08684 whole entry, looked up): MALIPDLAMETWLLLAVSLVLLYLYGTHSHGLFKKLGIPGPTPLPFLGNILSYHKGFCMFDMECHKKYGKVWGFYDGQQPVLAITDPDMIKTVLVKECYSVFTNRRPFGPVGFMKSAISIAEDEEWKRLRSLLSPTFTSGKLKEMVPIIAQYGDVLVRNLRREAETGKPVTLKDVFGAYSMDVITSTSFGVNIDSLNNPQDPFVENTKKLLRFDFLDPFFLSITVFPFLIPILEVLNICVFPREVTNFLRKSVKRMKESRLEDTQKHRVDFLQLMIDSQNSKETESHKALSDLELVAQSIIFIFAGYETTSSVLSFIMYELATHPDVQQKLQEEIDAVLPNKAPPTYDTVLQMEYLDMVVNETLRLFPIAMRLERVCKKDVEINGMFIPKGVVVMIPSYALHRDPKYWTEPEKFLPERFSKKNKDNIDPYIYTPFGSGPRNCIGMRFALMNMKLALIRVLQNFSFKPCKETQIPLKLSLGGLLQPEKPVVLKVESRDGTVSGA
How it was run: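 Luminescent readout of luciferin produced by CYP3A4 (20 nM) dealkylation of Luciferin-PPXE, 25 uM (its KM). NADPH-driven reaction ran 60 min at RT after 10 min compound preincubation; data scaled to 57 uM ketoconazole as 100% inhibition.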

[2] = target: Cytochrome P450 3A4 (Homo sapiens) (UniProt P08684); assay: qHTS Assay for Activators of Cytochrome P450 3A4 (AID 885); conditions: recombinant CYP3A4, Luciferin-PPXE luminescence, 60 min; series mostly up to 57.1 µM; note: nearly all actives have a fitted effect of over 65% in size
How it was run: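 Luminescent readout of luciferin formed from 25 uM Luciferin-PPXE (KM level) by 20 nM CYP3A4 in 200 mM KPO4, with 60 min NADPH-driven reaction at room temperature after 10 min compound exposure. Ketoconazole (57 uM) defined 100% inhibition.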

Structure (SMILES): CC(C)c1ccccc1S(=O)(=O)c1cc(N)c2ncccc2c1[N+](=O)[O-]
- Potency [1]: 1 µM (active)
- Potency [2]: inactive

Structure (SMILES): CC(=O)OC[C@@H]1O[C@H](C/C=N\O[C@@H](C)c2cc(-c3c(C)cc(C)cc3C)no2)C=C[C@@H]1OC(C)=O
- Potency [1]: 3.16 µM (active)
- activity change, positive = activation [2]: -77.7% [at 11.4 µM]

Structure (SMILES): CCC1=C2CC[C@H]3C(=O)N(CC)C(=O)[C@H]3[C@H]2[C@@]2(Cc3ccccc3)C(=NCc3ccccc3)OC(=O)N2C1=O
- Potency [1]: 3.16 µM (active)
- Potency [2]: inactive

Structure (SMILES): C/C(CCN1CCCc2nc(C)c(C)cc21)=N\O[C@@H](C)CN1CCCCc2nc(C)c(C)cc21
- Potency [1]: 3.98 µM (active)
- activity change, positive = activation [2]: -69.7% [at 11.4 µM]

Structure (SMILES): CCC1=C(OC(=O)N(CC)CC)N2C(=O)OC(=NCCOC)[C@]2(Cc2ccccc2)[C@H]2C1=CC[C@H]1C(=O)N(CC)C(=O)[C@H]12
- Potency [1]: 5.01 µM (active)
- Potency [2]: inactive

Structure (SMILES): CN1C[C@@H]2C(c3ccc(C(F)(F)F)cc3)C3(c4cccnc4)CC2(C3)[C@H]1c1ccccc1 (stereo partly specified)
- Potency [1]: 7.94 µM (active)
- Potency [2]: inactive

Structure (SMILES): CCC1=C(OC(=O)N(CC)CC)N2C(=O)OC(=NCCc3c[nH]c4ccccc34)[C@]2(C)[C@H]2C1=CC[C@H]1C(=O)NC(=O)[C@H]12
- Potency [1]: 2.51 µM (active)
- Potency [2]: inactive

Structure (SMILES): CCCCCCNC(=O)Nc1ccc(S(=O)(=O)Nc2ccc(CCNC[C@H](O)COc3ccc(O)cc3)cc2)cc1
- Potency [1]: 7.94 µM (active)
- Potency [2]: inactive

Structure (SMILES): C/C(CCC(=O)OC[C@@H]1O[C@H](C#Cc2ccccc2)C=C[C@@H]1Oc1ccc(C)cc1)=N/O[C@@H](C)CN1CCCCc2nc(C)c(C)cc21
- Potency [1]: 3.16 µM (active)
- activity change, positive = activation [2]: -94.6% [at 11.4 µM]

Structure (SMILES): Cc1c(C(=O)NC2CCCCC2)sc2nc3ccc(N)cc3n12
- Potency [1]: 1.58 µM (active)
- Potency [2]: inactive

Structure (SMILES): CC1(C)CC(=O)c2c(oc3cc4c(cc23)OCO4)C1
- Potency [1]: 3.98 µM (active)
- Potency [2]: inactive

Structure (SMILES): NC(N)=NCCC[C@H](NC(=O)CC1(CC(=O)N2CCN(C3c4ccccc4NC(=O)c4ccccc43)CC2)CCCC1)C(=O)NCCn1c(=O)n(-c2ccccc2)n(-c2ccccc2)c1=O (stereo partly specified)
- Potency [1]: 12.6 µM (active)
- Potency [2]: inactive

Structure (SMILES): CNC(=O)[C@@H](Cc1ccccc1)N(C)C(=O)[C@@H](Cc1ccc2ccccc2c1)N(C)C(=O)/C=C/CC(C)(C)N
- Potency [1]: 7.94 µM (active)
- Potency [2]: inactive

Structure (SMILES): COc1ccc(O[C@H]2C=C[C@@H](c3ccccc3)O[C@H]2COC(=O)CC/C(C)=N\O[C@@H](C)c2cc(-c3c(C)cc(C)cc3C)no2)cc1
- Potency [1]: 3.16 µM (active)
- activity change, positive = activation [2]: -63.2% [at 11.4 µM]

Structure (SMILES): C=CC[C@@H]1C=C[C@H](O/N=C(\C)CCN2CCCc3nc(C)c(C)cc32)[C@H](CO)O1
- Potency [1]: 2.51 µM (active)
- activity change, positive = activation [2]: -70.1% [at 11.4 µM]

Structure (SMILES): C#CCCCO/N=C1/C[C@@H](O)[C@@H](O)[C@@H]2[C@@H]3C(=O)N([C@@H](C)c4ccccc4)C(=O)[C@H]3CC[C@H]12
- Potency [1]: 3.98 µM (active)
- activity change, positive = activation [2]: -89.1% [at 11.4 µM]

Structure (SMILES): O=C1[C@H]2[C@H]3[C@H](O)[C@H](O)C/C(=N/OCc4ccccc4)[C@@H]3CC[C@@H]2C(=O)N1Cc1ccc2c(c1)OCO2
- Potency [1]: 2 µM (active)
- activity change, positive = activation [2]: -100% [at 11.4 µM]

Structure (SMILES): COC(=O)C/C=C\[C@@H](C)[C@@H](/C=N\O[C@@H](C)c1cn([C@H](CO)Cc2ccccc2)nn1)NS(=O)(=O)c1ccc(C)cc1
- Potency [1]: 3.98 µM (active) and 2 µM (active)
- activity change, positive = activation [2]: -101% [at 11.4 µM] and -92.7% [at 11.4 µM]

Structure (SMILES): FC(F)(F)c1ccc(CN2C[C@@H]3C(c4ccccc4)C4(c5cccnc5)CC3(C4)[C@H]2c2ccccc2)cc1 (stereo partly specified)
- Potency [1]: 15.8 µM (active)
- Potency [2]: inactive

Structure (SMILES): CCC1=C(OC(=O)N(CC)CC)N2C(=O)OC(=NCC3CC3)[C@]2(C)[C@H]2C1=CC[C@H]1C(=O)N(c3ccccc3)C(=O)[C@H]12
- Potency [1]: 3.16 µM (active)
- Potency [2]: inactive

Structure (SMILES): COc1cccc([C@@H]2Oc3ccc(OC)cc3C(=O)[C@H]2O)c1
- Potency [1]: 3.98 µM (active)
- activity change, positive = activation [2]: -83.3% [at 11.4 µM]

Structure (SMILES): N#Cc1ccc(C23CC4(C2)[C@H](CN(Cc2cccnc2)[C@@H]4c2ccccc2)C3c2ccc(C(F)(F)F)cc2)cc1 (stereo partly specified)
- Potency [1]: 6.31 µM (active)
- Potency [2]: inactive

Structure (SMILES): S=C=Nc1cccc(NC(=S)NCCCCNC(=S)Nc2cccc(N=C=S)c2)c1
- Potency [1]: 3.16 µM (active)
- Potency [2]: inactive
